From PubChem
Most compounds without a hit are left out; they make up all but 2.3% or so of the library.
CHO-K1 Ca ag: M1 agonist counterscreen hit in parental CHO-K1 cells; Fluo-8 calcium fluorescence; scaled to maximal ATP response, vehicle zero; activation, % at 3 µM; 360,000 compounds, 0.48% hits; AID 602248; in the data active = activation above about 15%;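 note: untransfected CHO-K1 host cells lacking M1 receptor as counterscreen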
CHO-K1 Ca antag: M1 antagonist counterscreen hit in parental CHO-K1 cells | 360,000 compounds, 0.6% hits | inhibition, % at 3 µM | ATP-induced calcium, Fluo-8 fluorescence;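 active = inhibition above a per-plate cutoff, the plate's mean sample inhibition plus 3 SD, cut at about 24% in these data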;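 note: 0% = DMSO plus EC80 ATP and 100% = DMSO alone without ATP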
M1 antag: blocks human M1 muscarinic receptor. AID 588852. inhibition, % at 3 µM. P11229. CHO-K1 hM1, Fluo-8 calcium fluorescence, ACh EC80 antagonist. 360,000 compounds, 1.3% hits;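 active = percent inhibition above its own plate's cutoff, namely the mean of that plate's compound wells plus 3 SD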;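 note: peak over basal fluorescence ratio during 140 s after agonist addition; 0% = ACh EC80 plus DMSO and 100% = DMSO alone without agonist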
Target sequence (P11229 whole entry, looked up): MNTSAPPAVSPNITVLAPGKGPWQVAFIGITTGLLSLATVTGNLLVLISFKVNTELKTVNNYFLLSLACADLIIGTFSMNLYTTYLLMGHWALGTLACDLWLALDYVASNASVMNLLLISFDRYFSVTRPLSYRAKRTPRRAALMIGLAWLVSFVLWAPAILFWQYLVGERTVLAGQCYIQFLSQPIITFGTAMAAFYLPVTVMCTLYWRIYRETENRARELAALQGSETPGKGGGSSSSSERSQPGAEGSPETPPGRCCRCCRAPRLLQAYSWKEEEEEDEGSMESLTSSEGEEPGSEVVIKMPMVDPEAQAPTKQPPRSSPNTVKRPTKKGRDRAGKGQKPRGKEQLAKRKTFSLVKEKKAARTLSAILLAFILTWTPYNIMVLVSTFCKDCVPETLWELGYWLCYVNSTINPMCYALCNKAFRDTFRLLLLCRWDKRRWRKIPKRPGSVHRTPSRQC
M1 PAM: potentiates human M1 receptor response to acetylcholine; CHO-K1 hM1, Fluo-8 calcium fluorescence, ACh EC20; 0% = ACh EC20, 100% = maximal ACh; activation, % at 3 µM; 360,000 compounds, 0.088% hits; in the data active = activation above about 19%, passing the limit was not always enough
M1 PAM parental: M1 PAM counterscreen hit in parental CHO-K1 cells. ATP EC20, Fluo-8 calcium fluorescence; 0% at ATP EC20, 100% at ATP max. activation, % at 3 µM. 360,000 compounds, 0.02% hits. AID 602247;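 active = activation above the run cutoff, the mean activation of all test compounds plus 3 SD, cut at about 40% in these data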;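 note: peak over basal fluorescence ratio in a 140 s read after ATP addition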
M1 ag: human M1 muscarinic receptor agonism; P11229; CHO-K1 hM1, Fluo-8 calcium fluorescence, agonist mode; 0% DMSO, 100% acetylcholine EC100; activation, % at 3 µM; 360,000 compounds, 0.33% hits; AID 588814;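 active = activation above the run's mean compound activation plus 3 SD, cut at about 16% in these data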;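 note: peak over basal fluorescence ratio within a 140 s kinetic read after compound addition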
The depositor's hits bear a star; . = not tested or not shown.

SMILES	CHO-K1 Ca ag	CHO-K1 Ca antag	M1 antag	M1 PAM	M1 PAM parental	M1 ag
CCN1CCN(CC(c2ccccc2)c2ccccc2)CC1	1	-3	100*	-30	2	-9
CCCCCCOc1ccc(CN2CCN(CCO)CC2)cc1	3	-10	23	-19	13	-13
O=C(COC(=O)Cc1ccccc1)NCCNC(=O)COC(=O)Cc1ccccc1	0	-3	-8	4	-4	-2
Cc1ccc(/C=C2/C(=O)NC(=O)N(CC3CCCO3)C2=O)s1 (stereo not given)	19*	1	-3	13	14	-7
Cc1ccc(C(=O)C2CN(C)CC2C(=O)c2ccc(C)cc2)cc1 (stereo not given)	0	3	13	-7	-1	-2
CC(C)Cc1nnc(NC(=O)CCC(=O)N2CCN(CCOC(c3ccccc3)c3ccccc3)CC2)s1	0	-12	-5	-4	19	-9
COC(=O)C1=C(c2ccc(F)cc2F)C[C@@H]2CC[C@H]1N2C	1	-25	84*	-33	-3	-9
CCCCOC(=O)c1ccccc1C(=O)OCCCC	0	-7	9	-3	13	-4
COc1cc(C(=O)OC2C[C@H]3CC[C@@H](C2)N3C)ccc1O (stereo not given in full)	1	-10	0	-4	8	-10
CC(C)(C)c1ccc(C(=O)C2CCCN(C3CCC3)C2)cc1 (stereo not given)	1	-8	52*	-22	16	-7
CC(CC(C)(C)N1CC1)=NNC(=O)Nc1cccc2ccccc12	0	-8	-27	16	4	-4
CCCCOc1ccc(CN2CCN(CCO)CC2)cc1	0	-1	33*	-19	1	-8
COC(=O)C1=C(c2ccc(F)cc2F)C[C@@H]2CC[C@H]1N2C(=O)NCCOc1ccc(OC)cc1	0	-12	-1	10	0	-5
O=C(OCc1ccccc1)N1CCC2CC1c1cc(N3Cc4ccccc4-n4nncc4C3)ccc12 (stereo not given)	0	-3	-5	-4	6	-6
CNC(=O)Oc1cccc(-c2cn3cc(Cl)ccc3n2)c1	0	4	9	27*	-4	-1
COc1cccc(C)c1NC1=NCCO1	0	-4	-15	6	8	-4
CCOC(=O)[C@]12Cc3cc(C)ccc3[C@H]1N(Cc1ccccc1)C(=O)c1cc(OC)ccc12	1	5	.	.	1	.
CCOC(=O)c1ccc(N=Cc2c(O)n(-c3ccc(OC)cc3)c(=S)[nH]c2=O)cc1	2	-4	34*	-30	9	-12
CSCCC(c1nnnn1C1CCCCC1)N1CCC(n2c(=O)[nH]c3ccccc32)CC1 (stereo not given)	6	15	34*	-16	-6	-2
N#CC(c1cccnc1)N1CCOCC1 (stereo not given)	1	-2	6	4	-2	-7
C[C@]12CCC3C(CC[C@H]4C[C@@H](O)CC[C@]34C)C1CC[C@@H]2OC(=O)[C@H](N)CCCCN (stereo not given in full)	0	6	3	-3	0	-5
COC(=O)c1ccc(NC(=O)CSc2nc3ccc(N4C(=O)C5C6C=CC(C6)C5C4=O)cc3s2)cc1 (stereo not given)	9	14	44*	-25	-9	3
O=c1[nH]c2ccccc2n1C1CCN(C(c2cc3ccccc3o2)c2nnnn2-c2ccc3c(c2)OCCO3)CC1 (stereo not given)	6	19	-2	-5	-6	4
CN(C)c1ccc(/C=C/[N+](=O)[O-])cc1	14	12	41*	4	-4	11
O=C(Nc1cccc(C(F)(F)F)c1)OC1CN2CCC1CC2 (stereo not given)	2	4	102*	-32	-7	-11
